A short description of assay [1]: ATG_M_06_XSP1: Attagene TRANS-FACTORIAL Multi-Species (XSP1) HepG2 Assay for M06 Transcription Factor (Internal Marker) (AID 2283790). Put shortly: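 Transfected HepG2 multi-reporter system treated 24 h in the presence of 3 nM 6-alpha-fluorotestosterone. The M06 internal marker transcript was quantified by RT-PCR with capillary electrophoresis as a background control, and gain of signal was scored versus DMSO.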

Assay [2] in a line: ATG_M_61_XSP1: Attagene TRANS-FACTORIAL Multi-Species (XSP1) HepG2 Assay for M61 Transcription Factor (Internal Marker) (AID 2283797). Here is the method:
ATG_XSP1_multi-species_TRANS is a cell-based, multiplexed assay created by modifying the existing Attagene TRANS-FACTORIAL system to include a panel of nuclear receptors from some or all the following species: human (Homo sapiens), mouse (Mus musculus), frog (Xenopus laevis), zebrafish (Danio rerio), chicken (Gallus gallus), and turtle (Chrysemys picta). The ECOTOX-FACTORIAL format uses HepG2, a human liver cell line, with measurements taken at 24 hours after chemical dosing in a 24-well plate. Xsp1 included 3 nM 6-alpha-fluorotestosterone to partially stimulate the androgen receptor.ATG_M_61_XSP1 is one of 29 assay components measured or calculated from the ATG_XSP1_multi-species_TRANS assay. It is designed to make measurements of mRNA induction, a form of inducible reporter, as detected with fluorescence intensity signals by Reverse transcription polymerase chain reaction (RT-PCR) and Capillary electrophoresis technology.This assay endpoint, ATG_M_61_XSP1, was analyzed in the positive analysis fitting direction relative to DMSO as the negative control and baseline of activity. Using a type of inducible reporter, measures of mRNA for gain-of-signal activity can be used to understand the background control at the transcription factor-level as they relate to the gene. Furthermore, this assay endpoint can be referred to as a secondary readout, because this assay has produced multiple assay endpoints where this one serves a background control function. To generalize the intended target to other relatable targets, this assay endpoint is annotated to the background measurement intended target family, where the subfamily is internal marker.
Human liver HepG2 cells are transiently transfected with multiple reporter transcription units (MRTUs) in 6-well plates using FuGene 6 reagent (Roche; 3 ml FuGene/1 mg DNA). The MRTU constructs are regulated by a cis-regulating element (promoter). […] A major difference between the CIS and TRANS system is that in CIS activities of endogenous TFs are measured, whereas the TRANS assay evaluates changes in activities of exogenous, chimeric NR-Gal4 proteins. […] At the end of 24 hour incubation, total RNA was isolated using TriZol reagent (Invitrogen). The isolated RNA is then reverse-transcribed using oligo(dT) primer and Mo-MLV reverse transcriptase (Invitrogen) with DNAse I (Ambion) treatment for 30 min. […] The fragments were purified using Qiaquick PCR columns (Qiagen), analyzed on an ABI 3130xL genetic analyzer (Applied Biosystems) with peak positions identified by using a set of X-rhodamine (ROX)-labeled MapMarker1000 molecular weight standards (BioVentures). […]

Assay [3] concerns the target Peroxisome proliferator-activated receptor gamma (Homo sapiens) (UniProt P37231). As to the kind of experiment: ATG_hPPARg_XSP1: Attagene TRANS-FACTORIAL Multi-Species (XSP1) HepG2 Assay for human Peroxisome Proliferator-activated Receptor gamma (PPARg) (AID 2283800). Put shortly:
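HepG2 cells transiently transfected with GAL4-UAS reporter units carrying chimeric NR-Gal4 proteins; 3 nM 6-alpha-fluorotestosterone present. After 24 h dosing, reporter mRNA quantified by RT-PCR and capillary electrophoresis; gain of signal relative to DMSO.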

In assay [4] the test system is zebrafish Peroxisome Proliferator-activated Receptor gamma (PPARg), gene 557037. As to the kind of experiment: ATG_zfPPARg_XSP1: Attagene TRANS-FACTORIAL Multi-Species (XSP1) HepG2 Assay for zebrafish Peroxisome Proliferator-activated Receptor gamma (PPARg) (AID 2283801). Put shortly:
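HepG2 cells transiently transfected with GAL4-UAS reporter units including a zebrafish PPARg–GAL4 chimera, dosed 24 h with 3 nM 6-alpha-fluorotestosterone present. Reporter mRNA quantified by RT-PCR, FAM labelling, HpaI digestion and capillary electrophoresis; induction versus DMSO.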

Assay [5] has as its target mouse Peroxisome Proliferator-activated Receptor gamma (PPARg), Pparg (gene 19016) (UniProt P37238). As to the kind of experiment: ATG_mPPARg_XSP1: Attagene TRANS-FACTORIAL Multi-Species (XSP1) HepG2 Assay for mouse Peroxisome Proliferator-activated Receptor gamma (PPARg) (AID 2283802). Put shortly: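 HepG2 cells transiently transfected with GAL4-UAS reporter units driven by mouse PPARg–GAL4 chimera; 3 nM 6-alpha-fluorotestosterone present. After 24 h dosing, reporter mRNA quantified by RT-PCR, fluorescent labelling and capillary electrophoresis; gain of signal versus DMSO.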

The target in assay [6] is Nuclear receptor subfamily 1 group I member 2 (Mus musculus) (UniProt O54915). As to the kind of experiment: ATG_mPXR_XSP1: Attagene TRANS-FACTORIAL Multi-Species (XSP1) HepG2 Assay for mouse Pregnane X Receptor (PXR) (AID 2283803). The method in brief:
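Transiently transfected HepG2 cells expressing a receptor-Gal4 chimera drive a GAL4-UAS reporter; 3 nM 6-alpha-fluorotestosterone included. Reporter mRNA read 24 h post-dose by RT-PCR and capillary electrophoresis; gain of signal relative to DMSO.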

Assay [7] addresses frog Thyroid hormone Receptor alpha (TRa), thra-a (gene 397942) (UniProt P15204). Nature of the assay: ATG_frTRa_XSP1: Attagene TRANS-FACTORIAL Multi-Species (XSP1) HepG2 Assay for frog Thyroid hormone Receptor alpha (TRa) (AID 2283804). Put shortly:
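HepG2 cells transiently transfected with frog TRa-GAL4 chimeric reporter units, dosed 24 hr with 3 nM 6-alpha-fluorotestosterone present; reporter mRNA quantified by RT-PCR, fluorescent labelling and capillary electrophoresis, gain of signal versus DMSO.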

For assay [8], the target named is GAL4 Transcription Factor (Internal Marker), GAL4 (gene 855828) (UniProt P04386). Nature of the assay: ATG_GAL4_XSP1: Attagene TRANS-FACTORIAL Multi-Species (XSP1) HepG2 Assay for GAL4 Transcription Factor (Internal Marker) (AID 2283789). Put shortly: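 HepG2 cells transiently transfected with multiplexed GAL4-UAS reporter units were exposed for 24 h with 3 nM 6-alpha-fluorotestosterone present. Reporter mRNA was quantified by RT-PCR, FAM labelling, HpaI digestion and capillary electrophoresis; background-control readout, gain-of-signal versus DMSO.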
Chain of GAL4 Transcription Factor (Internal Marker), GAL4 (gene 855828) (P04386 whole entry, looked up, the tested form may be a part): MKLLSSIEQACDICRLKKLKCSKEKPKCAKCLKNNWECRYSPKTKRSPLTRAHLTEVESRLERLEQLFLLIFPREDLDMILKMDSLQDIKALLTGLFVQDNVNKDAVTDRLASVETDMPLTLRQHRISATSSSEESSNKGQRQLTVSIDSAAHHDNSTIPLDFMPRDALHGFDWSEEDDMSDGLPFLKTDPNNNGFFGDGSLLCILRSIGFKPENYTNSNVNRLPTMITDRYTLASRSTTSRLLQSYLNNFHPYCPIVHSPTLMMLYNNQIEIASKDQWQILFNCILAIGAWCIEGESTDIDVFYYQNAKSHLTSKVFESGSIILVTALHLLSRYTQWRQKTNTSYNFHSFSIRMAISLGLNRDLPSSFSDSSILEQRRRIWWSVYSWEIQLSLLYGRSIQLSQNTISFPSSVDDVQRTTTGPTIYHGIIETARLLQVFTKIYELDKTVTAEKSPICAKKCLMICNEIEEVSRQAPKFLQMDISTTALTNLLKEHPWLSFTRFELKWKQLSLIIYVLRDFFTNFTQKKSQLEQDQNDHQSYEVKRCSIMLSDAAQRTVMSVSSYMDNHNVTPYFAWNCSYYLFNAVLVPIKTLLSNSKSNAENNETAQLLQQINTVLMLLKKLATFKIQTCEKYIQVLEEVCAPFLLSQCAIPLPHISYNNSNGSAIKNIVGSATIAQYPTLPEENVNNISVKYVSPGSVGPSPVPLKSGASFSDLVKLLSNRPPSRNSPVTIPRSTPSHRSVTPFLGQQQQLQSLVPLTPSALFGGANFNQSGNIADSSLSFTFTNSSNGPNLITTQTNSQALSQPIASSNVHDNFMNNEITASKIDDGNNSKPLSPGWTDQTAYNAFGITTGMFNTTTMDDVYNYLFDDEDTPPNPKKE

The nature of assay [9]: ATG_M_32_XSP1: Attagene TRANS-FACTORIAL Multi-Species (XSP1) HepG2 Assay for M32 Transcription Factor (Internal Marker) (AID 2283799). Put shortly: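 HepG2 cells transiently transfected with multi-species TRANS reporter units, dosed 24 h with 3 nM 6-alpha-fluorotestosterone present. Internal-marker reporter mRNA quantified by RT-PCR and capillary electrophoresis; positive-direction fit versus DMSO.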

A short description of assay [10]: ATG_M_19_XSP1: Attagene TRANS-FACTORIAL Multi-Species (XSP1) HepG2 Assay for M19 Transcription Factor (Internal Marker) (AID 2283798). The method in brief:
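HepG2 cells transiently transfected with multiplexed GAL4-UAS reporter units, dosed 24 h with 3 nM 6-alpha-fluorotestosterone present for partial AR stimulation. Reporter mRNA measured by RT-PCR with capillary electrophoresis; gain-of-signal fitted relative to DMSO.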

Records with an inconclusive call do not appear. Calls of active or inactive are those of the source. Rule for the calls: active = hit-call score of the fitted dose curve at least 0.9, where 1 is the maximum; inconclusive = response in the unintended direction; inactive = score below 0.9.

Chain of Peroxisome proliferator-activated receptor gamma (Homo sapiens) (P37231 whole entry, looked up, the tested form may be a part): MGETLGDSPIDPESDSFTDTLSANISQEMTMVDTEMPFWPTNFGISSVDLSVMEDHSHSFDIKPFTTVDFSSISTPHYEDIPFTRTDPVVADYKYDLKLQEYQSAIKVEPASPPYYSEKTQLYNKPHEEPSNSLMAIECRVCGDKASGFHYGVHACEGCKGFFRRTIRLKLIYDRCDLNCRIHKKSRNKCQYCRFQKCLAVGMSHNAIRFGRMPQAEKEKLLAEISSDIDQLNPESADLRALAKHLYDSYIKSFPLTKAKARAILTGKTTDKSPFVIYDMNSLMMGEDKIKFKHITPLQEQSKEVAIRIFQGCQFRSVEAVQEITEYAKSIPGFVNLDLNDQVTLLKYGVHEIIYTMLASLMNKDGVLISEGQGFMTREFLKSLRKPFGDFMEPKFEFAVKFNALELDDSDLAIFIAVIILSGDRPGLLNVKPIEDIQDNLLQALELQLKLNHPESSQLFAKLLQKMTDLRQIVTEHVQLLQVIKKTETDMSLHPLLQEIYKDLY
Chain of mouse Peroxisome Proliferator-activated Receptor gamma (PPARg), Pparg (gene 19016) (P37238 whole entry, looked up, the tested form may be a part): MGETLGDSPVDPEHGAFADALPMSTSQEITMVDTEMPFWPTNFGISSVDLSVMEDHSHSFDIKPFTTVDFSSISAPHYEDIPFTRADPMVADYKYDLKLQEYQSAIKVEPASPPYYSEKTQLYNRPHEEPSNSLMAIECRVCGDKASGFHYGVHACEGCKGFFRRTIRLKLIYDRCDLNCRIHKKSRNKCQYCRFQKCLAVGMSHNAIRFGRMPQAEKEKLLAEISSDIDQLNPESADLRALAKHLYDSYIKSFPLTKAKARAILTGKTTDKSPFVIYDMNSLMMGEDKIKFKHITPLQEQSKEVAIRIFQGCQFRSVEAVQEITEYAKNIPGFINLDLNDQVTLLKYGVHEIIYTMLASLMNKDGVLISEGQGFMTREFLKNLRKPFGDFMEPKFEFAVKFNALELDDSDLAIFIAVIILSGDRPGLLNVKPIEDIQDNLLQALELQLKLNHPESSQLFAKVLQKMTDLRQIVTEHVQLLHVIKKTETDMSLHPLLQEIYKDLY
Chain of frog Thyroid hormone Receptor alpha (TRa), thra-a (gene 397942) (P15204 whole entry, looked up, the tested form may be a part): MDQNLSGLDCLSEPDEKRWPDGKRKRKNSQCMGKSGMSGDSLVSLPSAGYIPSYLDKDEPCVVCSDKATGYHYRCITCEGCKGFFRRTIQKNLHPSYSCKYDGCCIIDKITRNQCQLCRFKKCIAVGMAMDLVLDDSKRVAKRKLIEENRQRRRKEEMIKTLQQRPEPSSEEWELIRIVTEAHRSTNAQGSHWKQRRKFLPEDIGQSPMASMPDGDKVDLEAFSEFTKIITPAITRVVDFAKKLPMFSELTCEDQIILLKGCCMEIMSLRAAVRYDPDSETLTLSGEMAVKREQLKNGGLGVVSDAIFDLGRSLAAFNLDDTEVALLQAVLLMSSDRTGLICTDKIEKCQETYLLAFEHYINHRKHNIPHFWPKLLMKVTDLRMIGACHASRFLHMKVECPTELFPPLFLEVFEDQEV
Chain of Nuclear receptor subfamily 1 group I member 2 (Mus musculus) (O54915 whole entry, looked up, the tested form may be a part): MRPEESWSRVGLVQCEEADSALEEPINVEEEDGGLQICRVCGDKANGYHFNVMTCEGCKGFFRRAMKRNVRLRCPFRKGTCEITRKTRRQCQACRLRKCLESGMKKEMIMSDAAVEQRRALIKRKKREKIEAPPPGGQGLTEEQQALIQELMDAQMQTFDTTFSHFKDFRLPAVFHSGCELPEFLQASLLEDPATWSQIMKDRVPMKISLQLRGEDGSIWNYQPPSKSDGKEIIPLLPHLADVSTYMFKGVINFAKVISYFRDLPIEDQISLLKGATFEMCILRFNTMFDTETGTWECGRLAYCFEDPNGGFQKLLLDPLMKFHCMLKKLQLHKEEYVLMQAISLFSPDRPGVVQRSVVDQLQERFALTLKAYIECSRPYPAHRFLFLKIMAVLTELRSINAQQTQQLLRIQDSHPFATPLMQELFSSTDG

Turning to `CCN(CC)C(=O)C(C)Oc1cccc2ccccc12` (stereo not given), the molecule was classed as inactive in assay [1], in assay [2], in assay [4] and in [7]. Besides, the values for the concentration at half-maximal activity (AC50) in assay [3], in assay [5] and in assay [6] were 48.4 µM (active), 20.7 µM (active) and 1.27 µM (active), respectively.
With `COP(=S)(OC)Oc1ccc([N+](=O)[O-])c(C)c1`, the result in assay [8], in assay [1], in assay [2], in assay [9] and in assay [4] was inactive. Further, the values for the half-maximal activity concentration (AC50) in assay [3], in assay [5] and in assay [6] were 64.4 µM (active), 100 µM (active) and 27.4 µM (active), respectively.
Take `CC1(C)CCC(=Cc2ccc(Cl)cc2)C1(O)Cn1cncn1` (stereo not given): the call in assay [1], in assay [2], in assay [10], in [9], in assay [3] and in [5] was inactive. Further, in [7], the outcome was inactive. Further, the AC50 in [6] is 5.78 µM (active).
For the molecule `CSC(=O)c1c(C(F)F)nc(C(F)(F)F)c(C(=O)SC)c1CC(C)C`, the outcome in [10], in assay [9] and in assay [4] was inactive. In addition, the half-maximal activity concentration (AC50) in assay [3] is 7.26 µM (active); in assay [5], 3.94 µM (active); in assay [6], 0.139 µM (active).
On to `CC(C)NC(=O)N1CC(=O)N(c2cc(Cl)cc(Cl)c2)C1=O`, for which the call in assay [8], in assay [10], in assay [9] and in [7] was inactive. Also, the AC50 in [3] was 31.3 µM (active); in assay [5], 30.4 µM (active); in [6] it was 12 µM (active).
Turning to `CC1(C)C(C=C(Cl)Cl)C1C(=O)OC(C#N)c1cccc(Oc2ccccc2)c1` (stereo not given), the call in assay [8], in assay [10] and in [9] was inactive. Also, the AC50 in assay [3] was 4.23 µM (active); in assay [4] it was 3.54 µM (active); in assay [5], 13.5 µM (active); in [6], 0.579 µM (active).
Turning to `Cc1c(COC(=O)[C@@H]2[C@H](/C=C(\Cl)C(F)(F)F)C2(C)C)cccc1-c1ccccc1`, the result in assay [1], in assay [2], in [10], in assay [9] and in [3] was inactive. Besides, the values for the AC50 in [5] and in [6] were 42.5 µM (active) and 2.23 µM (active), respectively.

As usually defined, the AC50 is the concentration giving half of the maximal activity seen.

Values taken from PubChem BioAssay (EPA / NIEHS).
